Experimental findings from PubChem BioAssay (NCATS) are described below.

SMILES strings stand for the structures. Values joined by “and” are separate entries in the source; they are usually repeats but may differ in a detail not shown here. Equal entries are not always repeated. Records with an inconclusive call do not appear. Active and inactive are the calls of the source. Unless noted, how the calls were made is not given here.

A short description of test [1]: Cell Proliferation Assay Versus the ED40515 IL2 Dependent ATL cell lines (AID 1053195; calls by dose curve). The note with it: ED40515 IL2-dependent ATL cells. The procedure, abridged:
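CellTiter-Glo luminescence (15 min, RT) measured viability after 48 hours at 37C; cells were ED40515 +IL2, 1000/well, in phenol red-free RPMI with 5% FBS. Controls: DMSO and 9.2 uM bortezomib.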

Test [2] is described as follows: High-throughput drug toxicity screening in the BPDCN cell line Gen2.2 (AID 1224824).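 Further: cells exposed to compounds for 48 h before reading.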 As to conditions: Gen2.2 BPDCN cells; at 45.8 µM (top of the series) unless noted. The procedure, abridged:
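CellTiter-Glo luminescence after 48 h compound exposure of Gen2.2 cells; percent activity set with DMSO as 100% and bortezomib (9.2 uM final) as 0%. Cells seeded at 500 per well, RPMI + 10% FBS, 37 °C.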

Test [3] is described as follows: High-throughput drug toxicity screening in the BPDCN cell line Cal-1 (AID 1224825). As to conditions: Cal-1 BPDCN cell viability, qHTS; at 45.8 µM (top of the series) unless noted. The procedure, abridged: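 Percent activity derived from CellTiter-Glo luminescence, scaling DMSO to 100% and 9.2 uM final bortezomib to 0%. BPDCN Cal-1 cells (500/well, RPMI plus 10% FBS) incubated with compounds 48 hours at 37C before reading.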
In general terms: qHTS replaces the single test concentration by a dilution series.

Test [4] can be described thus: qHTS assay for measurement of the activity of small molecule inhibitors on Zika virus induced Caspase-3 activity in human iPSC derived neural progenitor cells (hNPCs) (AID 1224857; active means well fitted curve in the direction sought with a large enough effect; an effect the other way counts as inactive or inconclusive; further: % of control where 0% means no effect; nearly all actives have a fitted effect of over 65% in size). The procedure, abridged:
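In medium with heparin 2 ug/ml and cyclopamine 2 uM, hNPCs (350 cells/well) received compound for one hour and then Zika virus at 2 FFU/cell; caspase activity was measured by Caspase-Glo 3/7 luminescence 6 h post-infection.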

The nature of test [5]: qHTS assay for measurement of the activity of small molecule inhibitors on Zika virus induced Caspase-3 activity in human astrocytoma cells (AID 1224859; active means well fitted curve in the direction sought with a large enough effect; an effect the other way counts as inactive or inconclusive;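 further: plate controls were ZIKV-infected untreated cells for no effect and uninfected cells for full effect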). The procedure, abridged: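 A cell-based luminescent caspase-3/7 assay used SNB-19 cells infected with ZIKV (2 FFU/cell) for 6 h following 1 h compound pretreatment.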
Test [6] is described as follows: qHTS Screen of the MIPE 4.0 Collection Against Ewings Sarcoma (TC71) (AID 1259253; active means well fitted curve in the direction sought with a large enough effect; an effect the other way counts as inactive or inconclusive; further: potency means the concentration at half of the fitted maximal effect; nearly all actives have a fitted effect of over 40% in size). An outline of the steps: (§1)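 Cells plated in serum-containing RPMI (5% FBS) and treated with compound dilutions for 48 h. Readout luminescent viability; normalization relied on vehicle (no inhibition) and media-only columns (full inhibition).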
Test [7] is described as follows: qHTS Screen of the MIPE 4.0 Collection Against Ewings Sarcoma (EW8) (AID 1259255; active means well fitted curve in the direction sought with a large enough effect; an effect the other way counts as inactive or inconclusive; further: nearly all actives have a fitted effect of over 35% in size; further: potency means the concentration at half of the fitted maximal effect;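 on viability: 100% = DMSO-treated cells and 0% = medium-only wells without cells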). The procedure, abridged: as §1
A short description of test [8]: qHTS profiling for inhibitors of Plasmodium falciparum (3D7) proliferation (AID 743322).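 Further: infected erythrocytes exposed to compound for 72 h before lysis; 100% = DMSO vehicle wells and 0% = 0.29 µM artemisinin.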 The note with it: P. falciparum 3D7 proliferation; at 28.7 µM (top of the series) unless noted. The procedure, abridged: (§2)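 Parasite DNA was quantified by SYBR Green I fluorescence (ex 485, em 535 nm) after overnight lysis in saponin/Triton buffer at room temperature. Cultures at 0.3% parasitemia and 2.5% hematocrit were first exposed to compound for 72 h at 37 C; signals were normalised to artemisinin (0.29 uM) and vehicle wells.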

A short description of test [9]: qHTS profiling for inhibitors of Plasmodium falciparum (DD2) proliferation (AID 743323). As to conditions: lower = more inhibition; at 28.7 µM (top of the series) unless noted. The procedure, abridged: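 Parasite DNA quantified by SYBR Green fluorescence (ex 485, em 535 nm) after saponin/Triton lysis and overnight dark incubation. Cultures: 0.3% parasitemia, 2.5% hematocrit, 72 h, 37 C; data scaled between DMSO and 0.29 uM artemisinin.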

A short description of test [10]: qHTS profiling for inhibitors of Plasmodium falciparum (HB3) proliferation (AID 743324; active means well fitted curve in the direction sought with a large enough effect; an effect the other way counts as inactive or inconclusive;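 further: 100% = DMSO vehicle wells and 0% = artemisinin-treated control wells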). The note with it: Plasmodium falciparum HB3 blood-stage proliferation; at 28.7 µM (top of the series) unless noted. An outline of the steps:
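SYBR Green fluorescence (485 ex/535 em) of lysed cultures, incubated overnight at room temperature in the dark, quantifies parasite DNA. Infected erythrocytes at 0.3% parasitemia and 2.5% hematocrit were exposed 72 h; values normalized to DMSO and 0.29 uM artemisinin controls.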

Test [11] in a line: qHTS profiling of the MIPE4 collection as inhibitors of Plasmodium falciparum (3D7) proliferation (AID 743344).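 Further: scaled between DMSO vehicle wells and 0.29 µM artemisinin as full inhibition.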 As to conditions: P. falciparum 3D7 in erythrocytes, SYBR Green DNA fluorescence, 72 h; at 28.5 µM (top of the series) unless noted. An outline of the steps: as §2
Test [12] can be described thus: qHTS profiling of the MIPE4 collection as inhibitors of Plasmodium falciparum (DD2) proliferation (AID 743345). The note with it: P. falciparum Dd2 in erythrocytes, SYBR Green DNA, 72 h; at 28.5 µM (top of the series) unless noted. An outline of the steps: as §2
Test [13] is described as follows: qHTS profiling of the MIPE4 collection as inhibitors of Plasmodium falciparum (DD2) proliferation (Rep 2) (AID 743346). As to conditions: P. falciparum Dd2 in erythrocytes, SYBR Green DNA, 72 h; at 28.5 µM (top of the series) unless noted. An outline of the steps: as §2
Test [14] is described as follows: qHTS profiling of the MIPE4 collection as inhibitors of Plasmodium falciparum (HB3) proliferation (AID 743347).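 Further: plate controls were DMSO vehicle wells for no effect and artemisinin wells for full effect.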 As to conditions: P. falciparum HB3 in erythrocytes, SYBR Green DNA, 72 h; at 28.5 µM (top of the series) unless noted. An outline of the steps: as §2
Test [15] is described as follows: qHTS Screen of the MIPE 4.0 Collection Against Ewings Sarcoma (RDES) (AID 1259252; active means well fitted curve in the direction sought with a large enough effect; an effect the other way counts as inactive or inconclusive;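 further: 100% = DMSO-treated cells and 0% = medium-only wells without cells; nearly all actives have a fitted effect of over 35% in size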). The procedure, abridged: as §1
A short description of test [16]: qHTS Screen of the MIPE 4.0 Collection Against Ewings Sarcoma (TC32) (AID 1259256; active means well fitted curve in the direction sought with a large enough effect; an effect the other way counts as inactive or inconclusive; further: potency means the concentration at half of the fitted maximal effect; nearly all actives have a fitted effect of over 45% in size). An outline of the steps: as §1
Test [17] in a line: Identifying Small Molecule Inhibitors of Pancreatic Cancer Stem Cells (A2780, Spheroid) (AID 1259357; active means well fitted curve in the direction sought with a large enough effect; an effect the other way counts as inactive or inconclusive;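 further: spheroids pre-formed over 14 days in stem cell medium on hydrogel; compound exposure lasted 48 h before the ATP luminescence read; 100% = DMSO treated cells and 0% = wells without cells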). The note with it: Potency: A2780 spheroid viability. An outline of the steps: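 Spheroids grown 14 days in stem cell media on hydrogel-coated nonadherent plates; 2D lines seeded directly. Compounds added after 4 h attachment, 48 h at 37C, 5% CO2; CellTiter-Glo luminescence normalized to DMSO (no inhibition) and no-cell wells (full inhibition).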

As to `Nc1ncnc2nc(-c3ccc(N4CCOCC4)nc3)cc(-c3cccc(Br)c3)c12`, the values for the Potency in test [1], in test [6] and in [7] were 14.8 µM (active), 20.9 µM (active) and 33.2 µM (active), respectively. Besides, the cell viability, % of control (lower = more cytotoxic) in test [2] was 76%. For the same compound, the viability (% of control) in test [3] stood at 55.4%. Moreover, the Potency entry in test [4] and in test [5] was “inactive” each time.
Turning to `Cc1cc(SCc2sc(-c3ccc(C(F)(F)F)cc3)nc2C)ccc1OCC(=O)O`, in [8], the remaining parasite growth % (stronger effect = lower value) was 106% and 98.8%. For the same compound, the activity, percent of control in test [9] is 99.9% and 82.6%. For the same compound, the remaining proliferation (% of control), lower = more inhibition in test [10] is 77.3% and 39.3%. This compound also displayed a parasite growth, % of DMSO control in test [11] of 64.2%. The compound further gave a parasite growth remaining, % of DMSO control (lower = more inhibition) in [12] of 96.2%. In [13], this compound showed a parasite growth, % of control (lower = inhibition) of 50.7%. This compound showed a growth, % of control in test [14] of 96.6%. The Potency was 26.4 µM (active) in [1], 16.6 µM (active) in test [6] and 5.26 µM (active) in test [16]. In addition, in [2], the cell viability, % of control (lower = more cytotoxic) stood at 101%. Further, the viability (% of control) in test [3] stood at 114%. Also, the Potency result in test [4], in test [5], in test [15] and in [17] was “inactive” throughout.
As for `CN(C)c1ccc(C2Nc3ccc4ccccc4c3C3=C2C(=O)CC(C)(C)C3)cc1Br` (configuration not stated), the remaining parasite growth % (stronger effect = lower value) in test [8] came to 2.48%. For the same compound, the activity, percent of control in test [9] was 6.15%. Further, the remaining proliferation (% of control), lower = more inhibition in test [10] came out at 1.79%. Further, the parasite growth, % of DMSO control in test [11] came to 28.5%. This compound came in with a parasite growth remaining, % of DMSO control (lower = more inhibition) in [12] of 15%. For the same compound, the parasite growth, % of control (lower = inhibition) in test [13] was found to be 33.7%. Further, in test [14], the growth, % of control turned out to be 78%. Moreover, the Potency in test [1] is 14.8 µM (active); in [16], 16.6 µM (active). The cell viability, % of control (lower = more cytotoxic) in [2] is 119%. Further, the viability (% of control) in test [3] is 111%. For the same compound, the Potency result in [4], in [5] and in test [7] was “inactive” throughout.
With `Cc1cc(-c2nnc3n2CCCCC3)c(C)n1-c1ccc(F)cc1`, the remaining parasite growth % (stronger effect = lower value) in test [8] turned out to be 7.99%. Further, in test [10], the remaining proliferation (% of control), lower = more inhibition was 0.91%. In addition, in [1], the Potency was 11.8 µM (active).
On to `CN([C@@H](Cc1ccc(OS(=O)(=O)c2cccc3cnccc23)cc1)C(=O)N1CCN(c2ccccc2)CC1)S(=O)(=O)c1cccc2cnccc12`, for which the remaining parasite growth % (stronger effect = lower value) in test [8] is 0.0531% and -0.942%. Besides, the activity, percent of control in [9] was 0.806% and 0.455%. The remaining proliferation (% of control), lower = more inhibition in [10] is -0.274% and -0.52%. In [11], this compound returned a parasite growth, % of DMSO control of 5.27%. In test [12], this compound registered a parasite growth remaining, % of DMSO control (lower = more inhibition) of 6.98%. The parasite growth, % of control (lower = inhibition) in test [13] was 12.9%. Also, the Potency in test [1] was 6.62 µM (active).
